Inconclusive results are not listed. A call without a number means that no potency is given here. Values without a mark were called inactive. The source made the active and inactive calls. Calls come from the whole dose curve; as a rule, active = well fitted activation curve with a large enough effect in the repeat runs; inconclusive = weak or mixed curves; inactive = flat fitted curve, though single readings scatter. Where a SMILES comes first, the peptide text is derived from it. [ ]: non-standard residue; d: D form. pGlu = O=C1CC[C@@H](C(=O)O)N1

The test can be described thus: A CellTox Green Cytotoxicity Assay to monitor cytotoxicity in HepG2 cells - 40 hour (AID 1224879). Note: nearly all actives have a fitted effect of over 40% in size. Particulars: CellTox Green fluorescence; series mostly up to 76.8 µM. From the text:
National Center for Advancing Translational Sciences [NCATS]
NIH Chemical Genomics Center [NCGC]
U.S. Environmental Protection Agency [EPA]
National Institutes of Environmental Health Sciences [NIEHS]
National Toxicology Program [NTP]
Cell-based models are critical for drug discovery. Determining the natural cytotoxic effects resulting from test compounds is an essential research activity. A CellTox Green Cytotoxicity Assay to monitor cytotoxicity in real time of continues cell culture during 40 hours of the compound treatment was used to screen Tox21 10K library compounds in HepG2 cells. CellTox Green Cytotoxicity Assay is a nonlytic, homogeneous, biofluorescent method to measure cytotoxicity in cell culture after experimental manipulation. The assay system uses a proprietary asymmetric cyanine dye that is excluded from viable cells but preferentially stains the dead cell's DNA. […] Viable cells produce no appreciable increases in fluorescence. Therefore, the fluorescence signal produced by the binding interaction with dead cell DNA is proportional to cytotoxicity.
The mixture of HepG2 cell suspension and reagents were dispensed at 600cells/6 ul/well in 1536-well tissue culture treated black solid bottom plates using a Multidrop dispenser. After the assay plates were incubated at a 37 C/5% CO2 incubator for 5 hours, 23 nL of compounds dissolved in DMSO, positive and negative controls was transferred to the assay plate by a pintool work station. The plates were incubated at 37 C for 40 hours. The fluorescence intensity were measured at 0h, 8h, 16h, 24h, 32h and 40h time points using ViewLux plate reader during compound treatment.
Regarding `O=C(O)CNC(=O)c1ccc(CO)o1`, the Potency result is “inactive”.

As to `CC(C)C1CCC(O)CC1` (stereo not given), the Potency entry was “inactive”. Still for that read-out and setting: the entry for `COC(=O)Nc1ccc(Cl)c(Cl)c1` is “inactive”.

With `CNC(=O)Nc1ccc(Cl)c(Cl)c1`, the Potency entry is “inactive”. The same measure, in the same setting: the entry for `O=C(O)c1cn(C2CC2)c2cc(N3CCNCC3)c(F)cc2c1=O` is “inactive”; for `CC(C(=O)O)c1cccc(Oc2ccccc2)c1` (stereo not given) it is “inactive”.

As for `CCCCCCCCCCOc1cc2c(=O)c(C(=O)OCC)c[nH]c2cc1OCC`, the cytotoxicity increase is -5.64% [at 6.97 µM]. As for `COc1c(N2CCNC(C)C2)c(F)cc2c(=O)c(C(=O)O)cn(C3CC3)c12` (stereo not given), the Potency result was “inactive”. Still for that read-out and setting: the entry for `CC(=O)NC(=O)c1ccccc1O` is “inactive”.

Turning to `Cc1ccc(-c2ncc(Cl)cc2-c2ccc(S(C)(=O)=O)cc2)cn1`, the Potency result is “inactive”. On the same count and under the same terms, the entry for `CCCCCCCC1CCCC1=O` (stereo not given) is “inactive”; for `Clc1cc(Cl)cc(Cl)c1` it is “inactive”; for `CCCCc1ccc2c(n1)[C@@H](c1ccc(OC)cc1C[C@H](C)C(=O)O)[C@H](C(=O)O)[C@H]2c1ccc2c(c1)OCO2` it is “inactive”. On the same count and under the same terms, the entry for `CCCCCCCCCCCCCCC(=O)O` is “inactive”; for `CNCCO` it is “inactive”.

As for `O=CN(CCO)CCO`, the Potency result was “inactive”.

As to `C=CCCCCCCCCC(=O)OCC`, the Potency result was “inactive”. Turning to `Nc1ccn([C@@H]2O[C@H](CO)[C@@H](O)[C@@H]2O)c(=O)n1`, the Potency entry was “inactive”. The same measure, in the same setting: the entry for `CC(C)(C)C(=O)c1ccccc1` is “inactive”.

With `COc1cc2c(cc1OC)-c1cc3ccc(OC)c(OC)c3c[n+]1CC2`, the Potency entry was “inactive”.

Regarding `Cc1ccnc(NS(=O)(=O)c2ccc(N)cc2)n1`, the Potency result is “inactive”. Consider `CC(=O)OCC(=O)[C@@]1(O)[C@H](C)C[C@H]2[C@@H]3CCC4=CC(=O)C=C[C@]4(C)[C@@]3(F)[C@@H](O)C[C@@]21C`, for which the Potency entry is “inactive”. Still for that read-out and setting: the entry for `CC(C)[C@H]1CC[C@@H](C)CC1=O` is “inactive”; for `CC(C)(C)OC(=O)c1cccc(N)c1` it is “inactive”; for `CCOC(=O)C(=O)CCCCCCl` it is “inactive”. For the molecule `CN1CCC(=C2c3ccccc3CCc3cccnc32)CC1`, the Potency entry was “inactive”. On the same count and under the same terms, the entry for `Nc1ccn([C@@H]2O[C@H](CO)[C@@H](O)C2O)c(=O)n1` (stereo not given in full) is “inactive”.

Consider `COc1ccc2cc1Oc1cc3c(cc1OC)CC[N+](C)(C)[C@H]3Cc1ccc(cc1)Oc1c(OC)c(OC)cc3c1[C@@H](C2)[N+](C)(C)CC3`, for which the Potency result was “inactive”. On the same count and under the same terms, the entry for `FB(F)F` is “inactive”; for `O=C(O)CNC(=O)c1ccccc1` it is “inactive”; for `CCCCS(=O)(=O)N[C@@H](Cc1ccc(OCCCCC2CCNCC2)cc1)C(=O)O` it is “inactive”. Same read-out and setting: the entry for `Cc1ccc(-c2ccccc2C#N)cc1` is “inactive”; for `CCCCCCC#CC(=O)OC` it is “inactive”; for `[K+]` it is “inactive”.

On to `O=[N+]([O-])c1cncn1CCN1CCOCC1`, for which the Potency result was “inactive”. Same read-out and setting: the entry for `CCNC(=O)[C@@H]1CCCN1C(=O)[C@H](CCCN=C(N)N)NC(=O)[C@H](CC(C)C)NC(=O)CNC(=O)[C@H](Cc1ccc(O)cc1)NC(=O)[C@H](CO)NC(=O)[C@H](Cc1c[nH]c2ccccc12)NC(=O)[C@H](Cc1cnc[nH]1)NC(=O)[C@@H]1CCC(=O)N1` ([pGlu]HWSYGLRP-NHEt) is “inactive”; for `CCNS(=O)(=O)c1ccc(C)cc1` it is “inactive”; for `CCN(CC#N)c1cccc(C)c1` it is “inactive”.

For `CCCc1nn(C)c2c(=O)[nH]c(-c3cc(S(=O)(=O)N4CCN(C)CC4)ccc3OCC)nc12`, the Potency entry was “inactive”. Same read-out and setting: the entry for `C[N+]12CCC(CC1)C(OC(=O)C(O)(c1ccccc1)c1ccccc1)C2` (stereo not given) is “inactive”.

The record behind these values is PubChem BioAssay (Tox21).
